Data from ChEMBL document CHEMBL4888484, “Replenishing the malaria drug discovery pipeline: Screening and hit evaluation of the MMV Hit Generation Library 1 (HGL1) against asexual blood stage Plasmodium falciparum ,using a nano luciferase reporter read-out” (2022).
The whole screen tested about 150,000 compounds, of which about 540 (0.36%) showed an effect of 50% or more. This is one part of a sample in which strong results are shown more often than they occur.

These compounds were tested on Plasmodium falciparum (assay: Primary screen in NF54 nanoGlo assay, in single point, at 2uM, 72h; a lower Z score goes with more inhibition). Details: timepoint 72 hour.
Type: functional, Erythrocyte

Compound | % Inhibition [%] | Z score
C[C@H]1CN2C=NC(N3CCN(C(=O)c4ccccc4)CC3)=CC2=N1 | -3 | 0.63
COCCCn1c(NS(=O)(=O)c2ccc3ccccc3c2)c(S(=O)(=O)c2ccc(C)cc2)c2nc3ccccc3nc21 | 57 | -8.33
NCc1cccc(C(=O)N2CCc3cc4ccc3[C@@H]2c2cccc(c2)OCCCNC(=O)c2cc(ccc2O)O4)c1 | 86 | -13.81
Oc1cc(OCc2ccccc2F)ccc1-c1[nH]ncc1-c1ccccc1 | 52 | -11.1
CCOC(=O)C1(C(=O)NCc2cc(C)on2)CCCC1 | 7 | -0.84
Cc1n(CC(=O)c2ccccc2)c2ccccc2[n+]1CC(=O)c1ccccc1 | 59 | -12.26
Cc1nnc(CN(C)Cc2c[nH]cn2)s1 | 4 | -0.58
N#Cc1cc(OCC(F)F)nc2ccccc12 | -5 | 0.76
COc1ccccc1N1CCN(C(=O)c2nnn(-c3ccccc3Cl)c2-c2cccnc2)CC1 | 50 | -6.51
COc1ccc(C(=O)N[C@H]2CCOC3(CCOCC3)C2)c(C)c1 | 0 | 0.06
Cc1nc(-c2ccnc(NCc3cnc(N(C)C)nc3)c2)n[nH]1 | 5 | -0.63
O=C(Cn1nccn1)N1CCN(Cc2ccc3c(c2)OCO3)CC1 | 2 | -0.28
COc1ccccc1COC(=O)Nc1c(C)nn(C)c1Cl | 2 | -0.32
C[C@H]1COCCN1C(=O)CCc1ccco1 | -2 | 0.25
CC[C@H]1CCCCCN1C(=O)NCCc1nnc(C)s1 | -9 | 1.2
Cc1ccccc1Cn1cnc2c1c(=O)n(C1CCCCC1)c(=O)n2-c1ccccc1Cl | 70 | -7.57
Cc1cc2c(=O)c(C(=O)c3ccncc3)cn(CC(=O)NC3CCCCC3)c2cc1F | -1 | 0.12
COc1ccc(-c2cc(C(F)(F)F)nc(-n3nc(-c4cccc(OC)c4)c(Cl)c3-c3cccc(OC)c3)n2)cc1 | 91 | -10.21
Cc1ccc2nc(CN3CCS(=O)(=O)C(C)C3C)cn2c1 (stereo unspecified) | -13 | 1.17
CN(C)c1ccc([C@@H](CNC(=O)c2cccc(F)c2)c2c[nH]c3ccccc23)cc1 | 2 | -0.26
CC(C)[C@H](NC(=O)c1cc(O)ccn1)C(=O)NC1CCCCC1 | -5 | 0.48

Compound | % Inhibition [%] | Z score
Cc1ccccc1Cc1c(C)[nH]c2[nH]n(-c3ccccc3)c(=O)c2c1=O | 10 | -1.18
COc1ccc2cc3n(c2c1)C[C@@](C)(C(=O)NC1CCCCCC1)N(CCN1CCCCCC1)C3=O | 2 | -0.31
O=C(C[n+]1ccccc1-c1nc(-c2ccc(Cl)cc2)cs1)c1ccccc1 | -7 | 1
C[C@H](NC(=O)c1ccccc1)C(=O)NCC1(N2CCOCC2)CCCCC1 | -4 | 0.39
Cc1nn(C)c(Cl)c1C(=O)Nc1ccc2ccccc2c1 | 10 | -1.64
Cn1ccc(-c2nnc(NC(=O)C3CCCCC3)o2)n1 | -10 | 1.57
CC(C)NC[C@H](O)Cn1c(-c2ccccc2)ccc1-c1ccccc1 | 8 | -1.24
CCN1CCN(C(=O)c2cnc(-c3ccc(F)cc3)nc2N(C)C)CC1 | 3 | -0.5
Cn1nccc1CNC(CO)CC(O)C(C)(C)C (stereo unspecified) | -3 | 0.38
CCOC[C@@H](O)CN(Cc1c(-c2ccccc2)noc1N1CCC(C)CC1)CC1CC1 | 35 | 0.79
O=C(CN1C(=O)c2ccccc2C1=O)NC1CCN(Cc2ccccc2)CC1 | 4 | -0.5
Cc1nn(-c2nc3ccccc3s2)c(O)c1C(c1ccc(Cl)c(Cl)c1)c1c(C)nn(-c2nc3ccccc3s2)c1O | -10 | 0.88
CN1CCN(C2(CNc3ccnc4ccccc34)CCCC2)CC1 | 99 | -9.07
O=C(Nc1ccccc1C(=O)N1CCCCC1)[C@H]1CCCN(S(=O)(=O)c2cccs2)C1 | 3 | -0.58
COc1cc(NC(C)(C)CN2CCOCC2)ncn1 | -11 | 0.99
O=C(ON1C(=O)CCC1=O)c1cccc(F)c1 | 34 | -3.87
CC(C)(C)c1nc(CNc2ccc(S(=O)(=O)CCO)cc2)no1 | 52 | 1.4
O=C(Cc1ccc(N(Cc2cccc(F)c2)C(=O)c2cccc(F)c2)cc1)NCCN1CCCC1 | 3 | -0.41
CCOc1cc(C(c2c(C)n(C)n(-c3ccccc3)c2=O)c2c(C)n(C)n(-c3ccccc3)c2=O)ccc1OCc1ccccc1 | 75 | -5.78
COc1ccc(C)c2sc(N(CCCN(C)C)C(=O)c3ccnn3C)nc12 | -7 | 1.27
O=C(NC(C1CC1)C1CC1)c1coc(COc2cccc(F)c2)n1 | -6 | 1.01

Compound | % Inhibition [%] | Z score
CN(C)c1ccc(NC(=O)Cc2cnn(-c3ccccc3)c2)cn1 | -12 | 1.6
CN1C(=O)[C@@H]2CC[C@H]1CN(C1CCN(c3ncc4ccc(F)cc4n3)CC1)C2 | 3 | -0.38
COc1ccc(OC)c(CNc2cc[nH]n2)c1 | -5 | 0.8
CC(C)c1nccn1CCC(=O)Nc1ncn(C2CCCCC2)n1 | 50 | 1.4
Cc1c(C(=O)NC[C@H]2CCCOC2)[nH]c2c(Cl)cccc12 | -9 | 1.62
COc1cccc(NC(=O)c2cc(C(=O)Nc3cccc(OC)c3)cc(N3C(=O)c4ccccc4C3=O)c2)c1 | 18 | -2.84
C[C@H](NC(=O)c1cc(C(F)(F)F)n[nH]1)c1n[nH]c(N)n1 | -2 | 0.47
CNc1nc(N2C[C@H]3CC[C@@H](C2)N(C)C3=O)nc2c1CCC2 | 6 | -0.76
O=C1N[C@H]2CC[C@@H]1CN(C(=O)c1cccc(-c3ccc4nccc(O)c4c3)c1)C2 | -3 | 0.64
COc1ccc(-[n+]2c(-c3ccccc3)cn3c2CCC3)cc1 | 79 | -11.37
CC(=O)Nc1ccc(-c2cn3c4ccccc4ccc3[n+]2C)cc1 | 87 | -10.86
Cc1cccc2c(-c3cccc(C(N)=O)n3)c[nH]c12 | -6 | 1.19
Cc1nn(C)c(Cl)c1NC(=O)OCc1ccc(F)cc1 | 54 | -1.24
Cc1n[nH]c2c1CN(Cc1[nH]cc(C)c(=O)c1C)CC2 | -8 | 1
COc1cccc(CN2C(=O)N[C@@](C)(C3CCN(C(=O)c4cccnc4OC)CC3)C2=O)c1OC | 8 | -1.05
CCCc1cc(C(=O)N2C[C@@H]3CC[C@H]2CN(C(C)=O)C3)n(C)n1 | 3 | -0.61
Cc1nc2ccc(NC(=O)C3C4C=CC(C4)C3C(=O)O)cc2s1 (stereo unspecified) | 7 | -1.15
Cc1ccc(N2S(=O)(=O)c3ccccc3S2(=O)=O)cc1 | 4 | -0.44
Cc1cc(C(=O)Cn2cc(Cl)c(=O)[nH]c2=O)c(Cl)cc1F | -1 | 0.1
CCc1cc(C(=O)N2CCN(C/C=C/c3ccccc3)CC2)cc(=O)[nH]1 | 0 | 0.04
CCc1cnc(Cn2nc(-c3ccccc3)cc(C(F)(F)F)c2=O)o1 | -6 | 0.55

Compound | % Inhibition [%] | Z score
COC1CCCCC1NC(=O)Nc1cccc(-c2ncc(C)o2)c1 (stereo unspecified) | -3 | 0.66
CC1(C#N)CCN(Cc2cc(C(C)(C)C)[nH]n2)CC1 | 4 | -0.56
Oc1ccccc1-c1cnc(C(F)(F)F)s1 | 93 | -17.09
Cc1c([C@@H](NCC(=O)N2CCC(C(N)=O)CC2)C(C)C)oc2ccccc12 | -13 | 1.5
O=C(N[C@@H](Cn1nccn1)c1ccccc1)c1ccncc1 | -13 | 1.97
CCN(C)C1(CNC(=O)c2cccc(-c3ncc(F)c(NC)n3)c2)CCCC1 | 3 | -0.53
C[C@@]1(C(=O)N2CCN(c3ccccc3F)CC2)Oc2ccccc2NC1=O | 1 | -0.16
COc1cc2cc(NC(C)=N)nc(C)c2cc1OC | 15 | -1.95
NC(=NCc1cccc2cccnc12)N1CCN(c2nccs2)CC1 | 57 | -10.38
COc1ccc(C2=C[C@@H](c3cccc(OC)c3)n3ncc(C(=O)Nc4ccccc4)c3N2)cc1 | 6 | -0.59
CC(C)(N)c1ccc(Cl)c(Cl)c1 | -9 | 1.19
CNC(=O)CCCC(=O)Nc1ccc(Br)cc1O | -9 | 0.88
CC1(C)CO[C@@H](CC(=O)N2CCOC3(CCS(=O)(=O)CC3)C2)C1 | 0 | 0.06
CC(C(=O)Nc1nccs1)N1CCCC(c2ccn[nH]2)C1 (stereo unspecified) | 50 | -9.08
CCN1CC(=O)N[C@H]2CN(C(=O)c3cnn(CC)c3C)CC[C@@H]2OCc2cccc(c2)Oc2cc(OC(C)C)cc(c2)C1=O | -5 | 0.73
O=C(Cn1ncn2nc(-c3ccccc3)cc2c1=O)N1CCCCC1 | -20 | 1.75
Cc1cc(C)cc(NC(=O)c2c(C)sc3ncnc(N4CCCC4)c23)c1 | -2 | 0.31
NC(=O)Cc1nc(CC(F)(F)F)n(C2CCCCC2)n1 | 0 | 0.02
COc1cccc(NC(=O)C23CCCN2CCC3)c1 | -8 | 1.16
CC(C)CCn1nnnc1[C@]1(N(C)C)CCCN(C(=O)CN2CCOCC2)C1 | 2 | -0.27
